molecular target: pT7_6His-AlfaTag-HOXD13 (human, UniProt P35453 263-343); test: PADIT-seq; details: dsDNA, one strand shown
Sequence (P35453 263-343): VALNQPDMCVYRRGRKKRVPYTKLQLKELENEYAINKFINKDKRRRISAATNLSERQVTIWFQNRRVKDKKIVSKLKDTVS

| Sequence | binding signal |
| --- | --- |
| CTCGAGGATATCAAGATCTGGCCTCGGCTGAGTAAAAGGAACCTCTAGCTAGCCGACTCACTATAGGGATAATCGCCCTGAGCAAAGACC | 0.229 ± 0.0993 log2FC |
| CTCGAGGATATCAAGATCTGGCCTCGGCTATCTAAAAGGAACCTCTAGCTAGCCGACTCACTATAGGGATAATCGCCCTGAGCAAAGACC | -0.377 ± 0.118 log2FC |
| CTCGAGGATATCAAGATCTGGCCTCGGCTTTTTAGACGGAACCTCTAGCTAGCCGACTCACTATAGGGATAATCGCCCTGAGCAAAGACC | -0.513 ± 0.133 log2FC |
| CTCGAGGATATCAAGATCTGGCCTCGGCAGACTAAAAGGAACCTCTAGCTAGCCGACTCACTATAGGGATAATCGCCCTGAGCAAAGACC | -0.679 ± 0.104 log2FC |
| CTCGAGGATATCAAGATCTGGCCTCGGCGAGGTAAAAGGAACCTCTAGCTAGCCGACTCACTATAGGGATAATCGCCCTGAGCAAAGACC | -0.51 ± 0.0909 log2FC |
| CTCGAGGATATCAAGATCTGGCCTCGGCGTTTTACATGGAACCTCTAGCTAGCCGACTCACTATAGGGATAATCGCCCTGAGCAAAGACC | 2.03 ± 0.0856 log2FC |
| CTCGAGGATATCAAGATCTGGCCTCGGCATTTTATCCGGAACCTCTAGCTAGCCGACTCACTATAGGGATAATCGCCCTGAGCAAAGACC | 1.17 ± 0.0736 log2FC |
| CTCGAGGATATCAAGATCTGGCCTCGGCCTTTTATGAGGAACCTCTAGCTAGCCGACTCACTATAGGGATAATCGCCCTGAGCAAAGACC | 3.45 ± 0.0923 log2FC |
| CTCGAGGATATCAAGATCTGGCCTCGGCTTTTTATACGGAACCTCTAGCTAGCCGACTCACTATAGGGATAATCGCCCTGAGCAAAGACC | 2.44 ± 0.0818 log2FC |
| CTCGAGGATATCAAGATCTGGCCTCGGCCGTATAAAAGGAACCTCTAGCTAGCCGACTCACTATAGGGATAATCGCCCTGAGCAAAGACC | 2.31 ± 0.0858 log2FC |
| CTCGAGGATATCAAGATCTGGCCTCGGCCGCGTGCGCGGAACCTCTAGCTAGCCGACTCACTATAGGGATAATCGCCCTGAGCAAAGACC | -0.99 ± 0.127 log2FC |
| CTCGAGGATATCAAGATCTGGCCTCGGCTCAATAAAAGGAACCTCTAGCTAGCCGACTCACTATAGGGATAATCGCCCTGAGCAAAGACC | 2.74 ± 0.0786 log2FC |
| CTCGAGGATATCAAGATCTGGCCTCGGCGCGATAAAAGGAACCTCTAGCTAGCCGACTCACTATAGGGATAATCGCCCTGAGCAAAGACC | 1.22 ± 0.0747 log2FC |
| CTCGAGGATATCAAGATCTGGCCTCGGCGTCCTAAAAGGAACCTCTAGCTAGCCGACTCACTATAGGGATAATCGCCCTGAGCAAAGACC | 0.117 ± 0.0783 log2FC |
| CTCGAGGATATCAAGATCTGGCCTCGGCACGTTAAAAGGAACCTCTAGCTAGCCGACTCACTATAGGGATAATCGCCCTGAGCAAAGACC | 1.42 ± 0.0726 log2FC |
| CTCGAGGATATCAAGATCTGGCCTCGGCCAGGTAAAAGGAACCTCTAGCTAGCCGACTCACTATAGGGATAATCGCCCTGAGCAAAGACC | 0.0831 ± 0.0976 log2FC |
| CTCGAGGATATCAAGATCTGGCCTCGGCCGCATAAAAGGAACCTCTAGCTAGCCGACTCACTATAGGGATAATCGCCCTGAGCAAAGACC | 1.46 ± 0.0793 log2FC |
| CTCGAGGATATCAAGATCTGGCCTCGGCATTTTAAACGGAACCTCTAGCTAGCCGACTCACTATAGGGATAATCGCCCTGAGCAAAGACC | 1.29 ± 0.0911 log2FC |
| CTCGAGGATATCAAGATCTGGCCTCGGCACTTTAAAAGGAACCTCTAGCTAGCCGACTCACTATAGGGATAATCGCCCTGAGCAAAGACC | 2.07 ± 0.0674 log2FC |
| CTCGAGGATATCAAGATCTGGCCTCGGCGTTTTATCCGGAACCTCTAGCTAGCCGACTCACTATAGGGATAATCGCCCTGAGCAAAGACC | 1 ± 0.0994 log2FC |

| Sequence | binding signal |
| --- | --- |
| CTCGAGGATATCAAGATCTGGCCTCGGCGCGTGGCCAGGAACCTCTAGCTAGCCGACTCACTATAGGGATAATCGCCCTGAGCAAAGACC | -1.04 ± 0.128 log2FC |
| CTCGAGGATATCAAGATCTGGCCTCGGCTTTTTAGGGGGAACCTCTAGCTAGCCGACTCACTATAGGGATAATCGCCCTGAGCAAAGACC | 1.5 ± 0.0951 log2FC |
| CTCGAGGATATCAAGATCTGGCCTCGGCGATCTAAAAGGAACCTCTAGCTAGCCGACTCACTATAGGGATAATCGCCCTGAGCAAAGACC | -0.592 ± 0.0883 log2FC |
| CTCGAGGATATCAAGATCTGGCCTCGGCGTTTTAATCGGAACCTCTAGCTAGCCGACTCACTATAGGGATAATCGCCCTGAGCAAAGACC | 0.636 ± 0.0931 log2FC |
| CTCGAGGATATCAAGATCTGGCCTCGGCCTGGTAAAAGGAACCTCTAGCTAGCCGACTCACTATAGGGATAATCGCCCTGAGCAAAGACC | 0.442 ± 0.0982 log2FC |
| CTCGAGGATATCAAGATCTGGCCTCGGCCTTTTATTCGGAACCTCTAGCTAGCCGACTCACTATAGGGATAATCGCCCTGAGCAAAGACC | 1.67 ± 0.077 log2FC |
| CTCGAGGATATCAAGATCTGGCCTCGGCATTTTAGCCGGAACCTCTAGCTAGCCGACTCACTATAGGGATAATCGCCCTGAGCAAAGACC | -0.535 ± 0.111 log2FC |
| CTCGAGGATATCAAGATCTGGCCTCGGCCGCCCAGCAGGAACCTCTAGCTAGCCGACTCACTATAGGGATAATCGCCCTGAGCAAAGACC | -0.927 ± 0.127 log2FC |
| CTCGAGGATATCAAGATCTGGCCTCGGCTTGTTAAAAGGAACCTCTAGCTAGCCGACTCACTATAGGGATAATCGCCCTGAGCAAAGACC | 3.01 ± 0.0792 log2FC |
| CTCGAGGATATCAAGATCTGGCCTCGGCATTTTAGGCGGAACCTCTAGCTAGCCGACTCACTATAGGGATAATCGCCCTGAGCAAAGACC | -0.396 ± 0.116 log2FC |
| CTCGAGGATATCAAGATCTGGCCTCGGCATAGTAAAAGGAACCTCTAGCTAGCCGACTCACTATAGGGATAATCGCCCTGAGCAAAGACC | 1.98 ± 0.0822 log2FC |
| CTCGAGGATATCAAGATCTGGCCTCGGCCGGGTAAAAGGAACCTCTAGCTAGCCGACTCACTATAGGGATAATCGCCCTGAGCAAAGACC | -0.304 ± 0.0906 log2FC |
| CTCGAGGATATCAAGATCTGGCCTCGGCACAATAAAAGGAACCTCTAGCTAGCCGACTCACTATAGGGATAATCGCCCTGAGCAAAGACC | 2.72 ± 0.0742 log2FC |
| CTCGAGGATATCAAGATCTGGCCTCGGCCCGCTAAAAGGAACCTCTAGCTAGCCGACTCACTATAGGGATAATCGCCCTGAGCAAAGACC | -0.398 ± 0.11 log2FC |
| CTCGAGGATATCAAGATCTGGCCTCGGCTTTTTAGCAGGAACCTCTAGCTAGCCGACTCACTATAGGGATAATCGCCCTGAGCAAAGACC | 0.699 ± 0.0959 log2FC |
| CTCGAGGATATCAAGATCTGGCCTCGGCCGATTAAAAGGAACCTCTAGCTAGCCGACTCACTATAGGGATAATCGCCCTGAGCAAAGACC | 1.2 ± 0.104 log2FC |
| CTCGAGGATATCAAGATCTGGCCTCGGCATTTTATTCGGAACCTCTAGCTAGCCGACTCACTATAGGGATAATCGCCCTGAGCAAAGACC | 1.83 ± 0.0742 log2FC |
| CTCGAGGATATCAAGATCTGGCCTCGGCCGAGTAAAAGGAACCTCTAGCTAGCCGACTCACTATAGGGATAATCGCCCTGAGCAAAGACC | 0.186 ± 0.114 log2FC |
| CTCGAGGATATCAAGATCTGGCCTCGGCGCGCTAAAAGGAACCTCTAGCTAGCCGACTCACTATAGGGATAATCGCCCTGAGCAAAGACC | -0.366 ± 0.0916 log2FC |

— article doi:10.1101/2024.03.05.583629
